From PubChem BioAssay (EPA / NIEHS)
Records with an inconclusive call do not appear. Activity calls are given as the source filed them. Rule for the calls, unless noted: active = hit-call score of the fitted dose curve at least 0.9, where 1 is the maximum; inconclusive = response in the unintended direction; inactive = score below 0.9.

Legend:
[1] = CCTE_Mundy_HCI_hN2_NOG_NeuriteLength: CCTE's Neurite Outgrowth Assay in human hN2 cells for Neurite Length, Mundy Lab (AID 2284220)
How it was run: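 Read-out is neurite length from high-content imaging of βIII-tubulin/Alexa Fluor-488-labelled neurons, referenced to DMSO controls.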

[2] = CCTE_Mundy_HCI_hN2_NOG_NeuronCount: CCTE's Neurite Outgrowth Assay in human hN2 cells for Neuron Count, Mundy Lab (AID 2284221)
How it was run: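 Read-out is the number of betaIII-tubulin-positive neurons imaged by automated high-content analysis, with DMSO as negative control.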

[3] = CCTE_Mundy_HCI_Cortical_Synap_Neur_Matur_CellBodySpotCount: CCTE's Synaptogenesis and Neurite Maturation Assay in rat cortical cells for Cell Body Spot Count, Mundy Lab (AID 2284223; active = hit-call score of the fitted dose curve at least 0.9, where 1 is the maximum; inactive = score below 0.9)
How it was run: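 Synapse number at neuronal cell bodies was quantified as synaptophysin puncta per neuron in rat cortical cultures exposed from DIV 7 to DIV 12. Values were normalised to DMSO.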

[4] = UKN4_HCS_LUHMES_cell_viability: Viability Assessment in the University of Konstanz (UKN) Leist Lab Neurite Outgrowth Assay in human LUHMES cells (UKN4) (AID 2284232; active = hit-call score of the fitted dose curve at least 0.9, where 1 is the maximum; inactive = score below 0.9)
How it was run: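 Fluorescence intensity from high-content imaging of Hoechst H-33342/calcein-AM-stained cells served as the viability read-out. Human LUHMES precursors were differentiated 2 days, replated and treated 24 h; curves were fitted bidirectionally against DMSO.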

[5] = UKN2_HCS_IMR90_cell_viability: Viability Assessment in the University of Konstanz (UKN) Leist Lab Neural Crest Cell Migration Assay in human induced IMR90 Pluripotent Stem Cells (UKN2) (AID 2284233; active = hit-call score of the fitted dose curve at least 0.9, where 1 is the maximum; inactive = score below 0.9;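 note: viability of neural crest cells differentiated from IMR90 iPSC measured by calcein-AM fluorescence imaging; cells exposed to compound for 24 h after a 24 h migration phase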)
How it was run: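 Neural crest cells derived from IMR90 iPSC migrate into a stopper-free zone for 24 h in EGF/FGF medium, then are exposed to compound for 24 h. Viability assessed by calcein-AM and Hoechst staining with high-content imaging, fitted bidirectionally versus DMSO.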

[6] = TAMU_PeakParms_SingleDonor1434_QT: Texas A&M University (TAMU) 1.5-hr Human Induced Pluripotent Stem Cell (iPSC)-derived Cardiomyocytes Calcium (Ca+2) Flux Assay for Cardiotoxicity: QT (decay-rise ratio) (AID 2284235)
How it was run: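 iPSC-derived cardiomyocytes (single donor 1434) dosed at 0.2, 1, 10, 100 uM final in 0.5% DMSO, 90 min at 37C. Ca2+ flux fluorescence decay/rise ratio; EC05 (5% increase versus DMSO) as POD, excluding beat-arrest and severe-notch data.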

[7] = CCTE_Mundy_HCI_Cortical_Synap_Neur_Matur_NeuriteCount: CCTE's Synaptogenesis and Neurite Maturation Assay in rat cortical cells for Neurite Count, Mundy Lab (AID 2284222; active = hit-call score of the fitted dose curve at least 0.9, where 1 is the maximum; inactive = score below 0.9)
How it was run: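 Rat cortical neurons, 96-well; AraC DIV 5; chemical + media change DIV 7; end DIV 12. Fix PFA/Hoechst, anti-MAP2 + anti-synaptophysin IF. HCI neurite count vs DMSO baseline.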

[8] = CCTE_Mundy_HCI_hNP1_Pro_ResponderAvgInten: CCTE's Proliferation Assay in human neuroprogenitor cells, Mundy Lab (AID 2284224);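 note: human neural progenitor cells hNP1 derived from WA09 embryonic stem cells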
How it was run: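 Proliferation read as average intensity of BrdU-positive cells, imaged at 26.25 h post-dosing: chemical exposure started after 40–44 h culture, BrdU during final 4 h, paraformaldehyde fixation. Positive-direction fit relative to DMSO.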

[9] = CCTE_Mundy_HCI_Cortical_NOG_BPCount: CCTE's Neurite Outgrowth Assay in rat cortical cells for Branch Point Count, Mundy Lab (AID 2284237; active = hit-call score of the fitted dose curve at least 0.9, where 1 is the maximum; inactive = score below 0.9)
How it was run: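 Measured 50.33 h after dosing, this morphology endpoint uses rat primary cortical cultures labelled for betaIII-tubulin. Branch points are quantified by high-content imaging, with DMSO as negative control and baseline.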

[10] = TAMU_HCS_1.5hr_SingleDonor1434_Cytotoxicity: Cytotoxicity Assessment using High-content Screening (HCS) Fluorescent Imaging for the Texas A&M University (TAMU) 1.5-hr Human Induced Pluripotent Stem Cell (iPSC)-derived Cardiotoxicity Assay (AID 2284234)
How it was run: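 Human iPSC-derived cardiomyocytes dosed at 0.2, 1, 10, 100 uM final (0.5% DMSO) for 90 min at 37 C. Hoechst 33342-stained nuclei counted by 10x high-content imaging; POD is EC10, a 10% drop in total cell count versus DMSO.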

Measured: AC50

O=C1NC(=O)C(c2ccccc2)(c2ccccc2)N1
inactive: [1] | [2] | [3] | [4] | [5]

CCc1nc(N)nc(N)c1-c1ccc(Cl)cc1
inactive: [6]

CN(C)CCCN1c2ccccc2Sc2ccc(Cl)cc21
active: [1] 14.3 µM | [2] 9.61 µM | [7] 21.1 µM | [5] 14.3 µM
inactive: [3] | [8]

OCC(O)CO
inactive: [7] | [3] | [8] | [4] | [9]

Cc1occc(=O)c1O
inactive: [10] | [6]

COC(=O)[C@H]1[C@H]2C[C@@H]3c4[nH]c5cc(OC)ccc5c4CCN3C[C@H]2C[C@@H](OC(=O)c2cc(OC)c(OC)c(OC)c2)[C@@H]1OC
inactive: [10] | [6]

CC(=O)CC(c1ccccc1)c1c(O)c2ccccc2oc1=O (configuration not stated)
inactive: [7] | [3] | [8] | [9]

O=C(O)CC(O)(CC(=O)O)C(=O)O
inactive: [10] | [6]
